Results filed as inconclusive are left out. The source made the active and inactive calls. Unless noted, calls follow the shape of the full dose curve.
Legend:
[1] = target: Aromatase (Homo sapiens) (UniProt P11511); test: qHTS assay to identify aromatase inhibitors (AID 743083; active = well fitted curve in the direction sought with a large enough effect in the repeat runs; an effect the other way counts as inactive or inconclusive; also: nearly all actives have a fitted effect of over 55% in size; also: potency is read from the fitted curve at half-maximal effect)
[2] = qHTS assay to identify small molecule antagonists of the retinoic acid receptor (RAR) signaling pathway (AID 1159552; active = well fitted curve in the direction sought with a large enough effect in the repeat runs; an effect the other way counts as inactive or inconclusive; also: nearly all actives have a fitted effect of over 50% in size; also: potency is read from the fitted curve at half-maximal effect)
Summary of the method: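 Luminescent RARE reporter read-out in C3RL4 cells: 6 hr co-treatment at 37 C of test compounds with retinol at 1 uM final. Cells plated overnight beforehand; luciferase reagent incubated 30 min at room temperature before reading.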

[3] = qHTS assay to identify small molecule agonists of H2AX (AID 1224845; active = well fitted activation curve with a large enough effect in the signal ratio in the repeat runs, not every such curve was filed as active; the % refers to the signal ratio)
Summary of the method: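 Phospho-H2AX Ser139 measured by HTRF (ex 320 nm; em 665 and 620 nm) after 24 hr antibody incubation. Compounds, 15 concentrations, 0.76% DMSO, were applied to CHO-K1 cells for 3hr at 37C before lysis.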

[4] = Caspase-3/7 induction in HepG2 cells by small molecules, qHTS assay (AID 1346978; active = well fitted curve in the direction sought with a large enough effect in the repeat runs; an effect the other way counts as inactive or inconclusive; also: nearly all actives have a fitted effect of over 15% in size)
Summary of the method: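 Caspase-3/7 induction was measured by Caspase-Glo 3/7 luminescence (30 min, room temperature) after a 17 hr compound exposure of wild-type HepG2 cells seeded at 2,000 per well and pre-incubated 5 hr.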

[5] = target: Acetylcholinesterase (Homo sapiens) (UniProt P22303); test: Acetylcholinesterase (AChE) small molecule antagonists: colormetric cell-based qHTS assay (AID 1347395); also: nearly all actives have a fitted effect of over 30% in size
Summary of the method: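 Colorimetric readout: DTNB quantifies thiocholine from acetylthiocholine hydrolysed by endogenous AChE of SH-SY5Y cells (2,000/well, plated overnight). Compound pretreatment 30 min, substrate incubation 90 min, both 37 C.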

[6] = target: Acetylcholinesterase (Homo sapiens) (UniProt P22303); test: Acetylcholinesterase (AChE) small molecule antagonists: fluorescence cell-based qHTS assay (AID 1347398); conditions: Potency: AChE activity; outcome: AChE activity; also: nearly all actives have a fitted effect of over 50% in size
Summary of the method: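 Read-out is Thiolite Green fluorescence at Ex/Em = 490/520 nm, formed by reaction with thiocholine released when cellular AChE in SH-SY5Y cells hydrolyzes acetylthiocholine. Compounds were preincubated 30 min at 37 C before substrate.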

[7] = target: Acetylcholinesterase (Homo sapiens) (UniProt P22303); test: Acetylcholinesterase (AChE) small molecule antagonists: enzyme-based qHTS assay with human liver microsomes (AID 1347399); conditions: Potency: qHTS inhibition; outcome: qHTS inhibition; also: nearly all actives have a fitted effect of over 60% in size
Summary of the method: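 Recombinant human AChE (50 mU/mL in the enzyme mix) and human liver microsomes (0.25 mg/mL final) were preincubated with compound and NADPH (0.25 mg/mL final) for 30 min at 37 C. Acetylthiocholine/DTNB was then added; thiocholine was read colorimetrically after 10 min at room temperature.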

[8] = target: Acetylcholinesterase (Homo sapiens) (UniProt P22303); test: Acetylcholinesterase (AChE) small molecule antagonists: enzyme-based qHTS assay (AID 1347397); conditions: Potency: AChE enzyme activity inhibition; outcome: AChE enzyme activity inhibition; also: nearly all actives have a fitted effect of over 55% in size
Summary of the method: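 rhAChE 50 mU/mL (dispensed) + cpd or DMSO, 30 min RT; add DTNB/acetylthiocholine cocktail, 10 min RT; colorimetric thiocholine readout. qHTS, 1536-well format.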

[9] = target: Aryl hydrocarbon receptor (Homo sapiens) (UniProt P35869); test: qHTS assay to identify small molecule that activate the aryl hydrocarbon receptor (AhR) signaling pathway (AID 743085; active = well fitted curve in the direction sought with a large enough effect in the repeat runs; an effect the other way counts as inactive or inconclusive; also: nearly all actives have a fitted effect of over 15% in size; also: potency is read from the fitted curve at half-maximal effect;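 as to activation: HG2L7.5c1 human HepG2 liver cells with stably integrated DRE-driven firefly reporter; series mostly up to about 70 µM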)
Summary of the method: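 Luminescence (ONE-Glo) from a dioxin-responsive-element luciferase reporter in HG2L7.5c1 HepG2 cells after 24 hr compound exposure at 37C; viability measured by CellTiter-Fluor fluorescence beforehand.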

[10] = qHTS assay to identify small molecule agonists of the estrogen related receptor signaling pathway with the pleiotropic PPARgamma coactivator (PGC) from Tox21 10K library (AID 1224842; active = well fitted curve in the direction sought with a large enough effect in the repeat runs; an effect the other way counts as inactive or inconclusive; also: nearly all actives have a fitted effect of over 15% in size)
Summary of the method: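 Luminescence from One-Glo (30 min, room temperature) measured after PGC/ERR cells had 18 h at 37 C with pinned compound (23 nL in DMSO). Cells had been seeded at 2,000 per well and pre-incubated 6 h.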

[11] = A CellTox Green Cytotoxicity Assay to monitor cytotoxicity in HepG2 cells - 0 hour (AID 1224882; active = well fitted curve in the direction sought with a large enough effect in the repeat runs; an effect the other way counts as inactive or inconclusive; also: nearly all actives have a fitted effect of over 35% in size)
Summary of the method: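 Using 1536-well format, dye-containing HepG2 suspension was seeded, allowed 5 h at 37 C/5% CO2, dosed by pintool with compounds, positive and negative controls, and imaged for fluorescence across 40 h.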

[12] = qHTS assay to identify small molecule HDAC inhibitors (AID 1259364; active = well fitted curve in the direction sought with a large enough effect in the repeat runs; an effect the other way counts as inactive or inconclusive;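 also: wild-type HCT-116 cells with endogenous class I/II HDAC activity; top concentration of the series differs between compounds; nearly all actives have a fitted effect of over 45% in size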)
Summary of the method: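 Read-out: luminescence of HDAC-Glo I/II reagent, 30 min RT, reflecting class I/II deacetylase activity in whole HCT-116 cells pre-exposed 2 h to DMSO-dissolved compounds.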

[13] = qHTS assay to identify small molecule agonists of the sonic hedgehog signaling (Shh) pathway (AID 1259368);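 also: NIH/3T3-derived 3T3Gli1-Luc cells carrying a stable Gli1-driven firefly luciferase reporter; series mostly up to about 92 µM; nearly all actives have a fitted effect of over 15% in size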
Summary of the method: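 A Gli1 transcriptional response element controlled firefly luciferase in 3T3Gli1-Luc cells. Compounds and a positive control were added 4 hr after plating, and cells were incubated a further 24 hr at 37 C before luminescence detection.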

[14] = Caspase-3/7 induction in CHO-K1 cells by small molecules, qHTS assay (AID 1346980; active = well fitted curve in the direction sought with a large enough effect in the repeat runs; an effect the other way counts as inactive or inconclusive; also: nearly all actives have a fitted effect of over 15% in size)
Summary of the method: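 Luminescent Caspase-Glo 3/7 read (30min, room temperature) quantified apoptosis induction. Cells were wild-type CHO-K1, treated with compound for 17hr at 37 C and 5% CO2.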

Measured: Potency

Sequence of Acetylcholinesterase (Homo sapiens) (P22303 whole entry, looked up): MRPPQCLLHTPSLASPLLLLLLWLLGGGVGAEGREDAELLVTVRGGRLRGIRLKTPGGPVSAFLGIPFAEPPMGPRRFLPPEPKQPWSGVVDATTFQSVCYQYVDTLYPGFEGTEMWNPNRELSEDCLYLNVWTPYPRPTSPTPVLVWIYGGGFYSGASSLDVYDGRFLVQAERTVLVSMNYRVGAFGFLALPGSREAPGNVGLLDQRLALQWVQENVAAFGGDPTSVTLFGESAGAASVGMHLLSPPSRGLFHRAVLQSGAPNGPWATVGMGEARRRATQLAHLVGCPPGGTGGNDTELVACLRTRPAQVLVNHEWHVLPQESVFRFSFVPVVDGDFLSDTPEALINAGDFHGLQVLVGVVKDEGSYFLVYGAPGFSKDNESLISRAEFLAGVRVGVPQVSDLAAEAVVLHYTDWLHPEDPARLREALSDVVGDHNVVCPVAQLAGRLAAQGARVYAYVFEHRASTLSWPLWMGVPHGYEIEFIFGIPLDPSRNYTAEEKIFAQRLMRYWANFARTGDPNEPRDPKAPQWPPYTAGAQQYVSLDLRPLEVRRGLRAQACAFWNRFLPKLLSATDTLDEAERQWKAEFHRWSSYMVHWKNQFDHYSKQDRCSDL
Sequence of Aryl hydrocarbon receptor (Homo sapiens) (P35869 whole entry, looked up): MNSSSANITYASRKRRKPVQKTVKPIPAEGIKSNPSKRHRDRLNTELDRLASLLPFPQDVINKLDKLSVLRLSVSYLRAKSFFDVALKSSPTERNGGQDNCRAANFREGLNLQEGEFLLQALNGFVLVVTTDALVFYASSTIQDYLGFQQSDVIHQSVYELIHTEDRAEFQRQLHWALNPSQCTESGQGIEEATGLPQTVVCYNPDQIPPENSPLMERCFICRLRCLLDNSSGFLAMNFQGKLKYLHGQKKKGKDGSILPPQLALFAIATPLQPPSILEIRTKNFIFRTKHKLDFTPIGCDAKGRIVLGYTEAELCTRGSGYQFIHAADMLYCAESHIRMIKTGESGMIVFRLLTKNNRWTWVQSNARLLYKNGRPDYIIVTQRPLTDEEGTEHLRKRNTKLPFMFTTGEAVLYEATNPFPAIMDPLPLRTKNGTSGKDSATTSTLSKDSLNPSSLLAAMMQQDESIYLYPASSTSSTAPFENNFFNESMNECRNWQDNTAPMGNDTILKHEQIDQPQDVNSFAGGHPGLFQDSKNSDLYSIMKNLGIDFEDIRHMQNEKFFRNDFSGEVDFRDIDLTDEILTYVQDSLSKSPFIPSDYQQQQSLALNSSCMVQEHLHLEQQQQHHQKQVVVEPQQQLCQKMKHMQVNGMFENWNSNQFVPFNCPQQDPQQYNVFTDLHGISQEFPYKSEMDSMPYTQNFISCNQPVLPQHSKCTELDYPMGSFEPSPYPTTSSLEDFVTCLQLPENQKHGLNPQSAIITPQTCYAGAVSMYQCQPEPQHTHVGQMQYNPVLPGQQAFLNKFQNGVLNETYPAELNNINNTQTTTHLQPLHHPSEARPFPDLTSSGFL
Sequence of Aromatase (Homo sapiens) (P11511 whole entry, looked up): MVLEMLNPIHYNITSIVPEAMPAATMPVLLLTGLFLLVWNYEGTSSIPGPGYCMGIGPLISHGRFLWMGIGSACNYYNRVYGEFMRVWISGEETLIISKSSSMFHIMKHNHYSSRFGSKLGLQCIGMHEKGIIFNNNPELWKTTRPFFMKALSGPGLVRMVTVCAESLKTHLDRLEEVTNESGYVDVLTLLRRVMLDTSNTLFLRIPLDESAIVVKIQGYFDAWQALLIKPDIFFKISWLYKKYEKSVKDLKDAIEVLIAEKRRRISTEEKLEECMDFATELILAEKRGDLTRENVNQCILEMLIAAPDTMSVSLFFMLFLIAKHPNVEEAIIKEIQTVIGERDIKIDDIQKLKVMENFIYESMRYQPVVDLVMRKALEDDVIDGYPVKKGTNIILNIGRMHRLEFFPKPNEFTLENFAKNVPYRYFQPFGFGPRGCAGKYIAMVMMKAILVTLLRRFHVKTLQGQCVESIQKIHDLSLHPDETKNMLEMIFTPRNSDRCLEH

Cc1cccc(C)c1[N+](=O)[O-]
inactive: [1] | [2] | [3] | [4] | [5] | [6] | [7]

Cc1ccccc1N=O
inactive: [2] | [4] | [5] | [8] | [6] | [7]

OCC(CBr)(CBr)CBr
inactive: [1] | [2] | [3] | [4] | [5] | [8] | [6] | [7]

O=[N+]([O-])c1ccc2ncccc2c1
inactive: [2] | [5] | [8] | [6] | [7]

O=[N+]([O-])c1cccc(Cl)c1Cl
inactive: [9] | [2] | [10] | [5] | [8] | [6] | [7]

C=CCOC(=O)c1ccccc1C(=O)OCC=C
inactive: [1] | [9] | [2] | [3] | [5] | [8] | [6] | [7]

C1=CC2C3C=CC(C3)C2C1 (centres undefined)
inactive: [1] | [2] | [5] | [8] | [6] | [7]

CCc1cccc(CC)c1N
inactive: [1] | [9] | [3] | [5] | [8] | [6] | [7]

Nc1cccc(C(F)(F)F)c1
inactive: [1] | [9] | [2] | [5] | [8] | [6] | [7]

C=CC(=O)OCCCC
inactive: [1] | [5] | [8] | [6] | [7]

Nc1ccc(Cl)cc1Cl
inactive: [2] | [10] | [3] | [4] | [5] | [8] | [6] | [7]

c1ccncc1
inactive: [1] | [9] | [4] | [5] | [8] | [6] | [7]

C=CC(=O)OCCCCCCCC(C)C
inactive: [1] | [9] | [2] | [3] | [5] | [8] | [6] | [7]

Brc1ccccc1-c1ccccc1
inactive: [2] | [4] | [5] | [8] | [6] | [7]

Brc1c2ccccc2cc2ccccc12
inactive: [1] | [9] | [2] | [4] | [5] | [8] | [6] | [7]

Clc1ccccc1-c1ccccc1Cl
active: [1] 78.1 µM
inactive: [9] | [2] | [11] | [12] | [13] | [4] | [14] | [5] | [8] | [6] | [7]

Nc1ccc2c3c(cccc13)-c1ccccc1-2
inactive: [1] | [2] | [5] | [8] | [6] | [7]
active: [9] 21.9 µM

CC(C)=O
inactive: [1] | [2] | [5] | [8] | [6] | [7]

Oc1c(Cl)ccc(Cl)c1Cl
inactive: [1] | [9] | [2] | [10] | [4] | [5] | [8] | [6] | [7]

O=[N+]([O-])c1cc(C(F)(F)F)ccc1Cl
inactive: [1] | [10] | [5] | [8] | [6] | [7]

Fc1c(F)c(F)c(Br)c(F)c1F
inactive: [1] | [9] | [2] | [4] | [5] | [8] | [6] | [7]

CC(CCl)OP(=O)(OC(C)CCl)OC(C)CCl (centres undefined)
inactive: [1] | [9] | [2] | [5] | [8] | [6] | [7]

Brc1ccc(Br)c(Br)c1
inactive: [1] | [9] | [2] | [3] | [4] | [5] | [8] | [7]

COc1ccccc1[N+](=O)[O-]
inactive: [1] | [9] | [2] | [10] | [3] | [4] | [5] | [8] | [6] | [7]

O=C(O)C(c1ccc(Cl)cc1)c1ccc(Cl)cc1
inactive: [1] | [9] | [4] | [5] | [8] | [6] | [7]

Cc1ccc(N)c([N+](=O)[O-])c1
inactive: [1] | [9] | [2] | [5] | [8] | [6] | [7]

O=C(c1ccc(Cl)cc1)c1ccc(Cl)cc1
inactive: [4] | [5] | [8] | [6] | [7]

Oc1cc(Cl)cc(Cl)c1Cl
inactive: [4] | [5] | [8] | [6] | [7]
active: [9] 24.9 µM | [2] 62.6 µM

CC(C)(C)OCC1CO1 (centres undefined)
inactive: [1] | [2] | [5] | [8] | [6] | [7]

Brc1ccc(-c2ccccc2)cc1
inactive: [1] | [2] | [5] | [8] | [6] | [7]

CC(CCl)OC(C)CCl (centres undefined)
inactive: [1] | [5] | [8] | [6] | [7]
